In all, about 360,000 compounds went through this assay and about 2,300 (0.64%) were called active. The sample holds actives, similar compounds and a random draw of the others, so the mix is not that of the screen. Unmarked numbers belong to inactive results. No stated cut-off is given here; in the data, active means inhibition mostly above about 40% (no sharp cut-off); inactive means mostly below about 27%.

For the assay, the target named is Sentrin-specific protease 8 (Homo sapiens) (UniProt Q96LD8). The assay can be described thus: human SENP8 protease inhibitors, primary screen, biochemical, fluorescence, Nedd8 protein substrate, uHTS (AID 602440). The note with it: recombinant SENP8, Nedd8 substrate fluorescence; at 20 µM; stronger effect = higher value.
Chain of Sentrin-specific protease 8 (Homo sapiens) (Q96LD8 whole entry, looked up): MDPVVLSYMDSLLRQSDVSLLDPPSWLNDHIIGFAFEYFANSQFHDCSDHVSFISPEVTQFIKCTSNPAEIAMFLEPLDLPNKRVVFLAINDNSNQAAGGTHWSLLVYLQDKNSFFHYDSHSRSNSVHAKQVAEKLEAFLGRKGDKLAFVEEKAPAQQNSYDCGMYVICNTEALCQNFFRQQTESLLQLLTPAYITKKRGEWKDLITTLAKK
For `NNC(=O)CNC(c1ccccc1)c1cc(Cl)ccc1NC(=O)c1ccccc1` (stereo not given), the inhibition was 2.6%. For `O=C(c1ccccc1)c1ccc(OC(=O)N2CCCC2)cc1`, the inhibition was 22.4%.

In the case of `O=C(Nc1ccccc1C(=O)N1CCOCC1)C1CCC(=O)N1C1CCCC1` (stereo not given), the inhibition was 7.7%. Regarding `CCOC(=O)C1CCCN(C(=O)c2ccc(N(C)C)cc2)CC1` (stereo not given), the inhibition was 18.8%. To `CCOC(=O)/C(=N\Nc1ccccc1[N+](=O)[O-])c1csc(Nc2ccccc2)n1` belongs 52.3% (active).

Consider `COc1ccc(S(=O)(=O)N/N=C\c2ccc(OC)c(COc3ccc(C)cc3[N+](=O)[O-])c2)cc1`, for which the inhibition was 10.6%.

In the case of `CN(C)c1ccc(Nc2c3c4c(cccc4n(C)c2=O)C(=O)c2ccccc2-3)cc1`, the inhibition was 52.7% (active). Take `Cc1cc(NC(=O)CN2C(=O)NC(CCc3ccccc3)C2=O)no1` (stereo not given): the inhibition is 12.2%. Regarding `Cc1ccnc(N2CCN(C(=O)CSc3nc4ccccc4nc3N3CCCCC3)CC2)c1`, the inhibition was -63.3%.

Regarding `COc1cc2c(cc1OC)C(=O)NCC(C)(C)O2`, the inhibition was 15.5%. The same measure for `CCOC(=O)CNC(=O)N1c2ccccc2Sc2ccccc21`: 47.5% (active); for `O=S(=O)(Nc1ccc(-n2cnnn2)cc1)c1ccc(Cl)cc1`: 5.5%; for `COc1ccc(C(=O)Oc2ccc(-c3nnco3)cc2)cc1S(=O)(=O)N1CCOCC1`: 20.2%. With `COc1ccc(-c2nnco2)cc1OC`, the inhibition was 41.5% (active). The same measure for `Cn1nc(C(F)(F)F)c(C(=O)Nc2cccc(C(F)(F)F)c2)c1SCc1ccc(Cl)cc1`: 5.4%; for `COc1cccc(CCNC(=O)COc2cccc3c2OC(C)(C)C3)c1`: 20.6%.

On to `Cc1ccc(C2=Nc3c(ccc4ccccc34)C(c3ccncc3)=NN2)cc1`, for which the inhibition was -6.5%.

Regarding `CCCCn1c(N)c(N(CC(C)C)C(=O)c2ccc(-n3c(C)ccc3C)cc2)c(=O)[nH]c1=O`, the inhibition was 1.8%. With `COc1ccc(CCNC(=O)CN(c2ccccc2)S(C)(=O)=O)cc1`, the inhibition is 13.5%. Take `CC(C)(C)NC(=O)C(CCc1ccccc1)n1c(=O)c(-c2ccccc2)nc2ccccc21` (stereo not given): the inhibition is -332%. In the case of `COc1ccc(C2(C)NC(=O)N(CC(=O)c3ccc4c(c3)OCO4)C2=O)cc1` (stereo not given), the inhibition is -8.5%.

Consider `CN=C1SC(CC(=O)Nc2ccc(C(=O)O)cc2)C(=O)N1C` (stereo not given), for which the inhibition was 16.1%. For the compound `COc1ccccc1C1SCCN1C(=O)c1ccc([N+](=O)[O-])cc1` (stereo not given), the inhibition is 8.4%. With `CN1CCN(CC(=O)C23CC4CC(CC(C4)C2)C3)CC1`, the inhibition was 8%. For the compound `CC1(C)CC(=O)C(N=Nc2c(F)cccc2F)=C(O)C1`, the inhibition is 24.6%. To `COc1ccc(NS(=O)(=O)c2cc(NC(=O)CC(=O)c3ccc([N+](=O)[O-])cc3)ccc2C)cc1` belongs 6.3%. Take `COc1ccc(C(=O)NC(=S)N2CCNC(=O)C2CC(=O)OC(C)C)cc1` (stereo not given): the inhibition was -6.1%. For the compound `Cc1ccc(C(=O)Nc2c(-c3ccccc3)[nH][nH]c2=O)cc1`, the inhibition is 12.1%. As for `CCOc1c(Br)cc(/C=C2\C(=O)N(CCC#N)N=C2C)cc1OC`, the inhibition is 50.8% (active).

For the compound `C=CCn1c(SCC(=O)c2ccc(Br)cc2)nnc1C(C)NC(=O)Cc1ccc(OC)cc1` (stereo not given), the inhibition was 1.1%. For the compound `COc1ccc(NC(=O)CSc2nnnn2-c2cccc(OC)c2)cc1`, the inhibition is 10.5%. The same measure for `CC(=O)N1CCN(S(=O)(=O)c2cccc(C(=O)NC3CCC(C)CC3)c2)CC1` (stereo not given): 43.9% (active); for `CCOc1cc(NC(=O)c2ccccc2C(=O)O)c(OCC)cc1NC(=O)c1ccccc1F`: 50.6% (active).

Consider `Cc1ccc2c(c1)-c1c(ssc1=S)C(C)(C)N2C(=O)CN1C(=O)c2ccccc2C1=O`, for which the inhibition was 50% (active). To `Cc1cccc(N(Cc2ccccc2)C(=O)c2ccccc2F)c1` belongs 10.3%. With `CCOCCCn1c(SCC(=O)Nc2cc(OC)ccc2OC)nc2ccccc2c1=O`, the inhibition is -19.4%. With `COc1c(F)c(F)c(C(=O)O)c(Nc2ccccc2C)c1F`, the inhibition was 4.1%.

Turning to `COc1ccc(Cc2nnc(SCC(=O)c3cccc([N+](=O)[O-])c3)n2C)cc1`, the inhibition is 10.4%. Regarding `Cc1ccccc1CN1CCN(C(=O)c2cccc(F)c2)CC1`, the inhibition was 17.2%. With `COc1ccc(/C=C2/C(=O)N(c3ccccc3)N=C2C)c(OC)c1`, the inhibition is 53.8% (active). The same measure for `Cc1ccc(N(C(=O)CC2NC(=O)NC2=O)C2(C(=O)NC3CCCC3)CCCCC2)cc1` (stereo not given): 21.4%; for `COC(=O)c1ccc(C2C3=C(Nc4nnnn42)c2ccccc2OC3)cc1` (stereo not given): -273%; for `CCc1nnc(NC(=O)CCN(c2ccc(C)cc2)S(=O)(=O)c2ccccc2)s1`: 14.8%. The same measure for `O=C1Nc2ccc([N+](=O)[O-])cc2C1=Nc1cccc(CO)c1`: 65.6% (active); for `Cc1[nH]n(-c2ccccc2)c(=O)c1CCOC(=O)c1ccc(C(F)(F)F)cc1`: 15.4%; for `CC(C)(C)c1cc(P(=O)(c2ccccc2)c2ccccc2)ccc1O`: 20.7%.

In the case of `CC/C(=N/Nc1ccccc1)c1cnnc(SC)n1`, the inhibition was 61.2% (active).

In the case of `COc1ccc([C@H]2N[C@]3(CCCN(Cc4ccco4)C3=O)[C@H]3C(=O)N(C)C(=O)[C@@H]23)cc1`, the inhibition was -14%. For the compound `CCOC(=O)C/C(C)=N\Nc1ccc([N+](=O)[O-])cc1[N+](=O)[O-]`, the inhibition was 23.3%.

As to `CCOC(=O)c1[nH]c(C)c(C(=O)OCC(=O)N2c3ccccc3CC2C)c1C` (stereo not given), the inhibition was 31.3%.

On to `CSc1ncc(C(=O)NCCCc2ccccc2)c(C)n1`, for which the inhibition was -24.7%.

As for `Cc1cccc(N2CC(C(=O)Nc3ccccc3N3CCCC3)CC2=O)c1C` (stereo not given), the inhibition was 14.3%. Consider `CCC(C)(C)NC(=O)C(c1ccc(O)cc1)N(Cc1ccco1)C(=O)CCC(=O)Nc1ccccn1` (stereo not given), for which the inhibition was -20.6%.

On to `COc1ccc(NC(=O)CCNS(=O)(=O)c2ccc3c(c2)c(=O)n(C)c(=O)n3C)cc1OC`, for which the inhibition was 9.5%. Turning to `Cc1ccc(C(=O)OC2CCCN(C)C2)cc1` (stereo not given), the inhibition is 8.1%. The same measure for `CC(C)c1ccc(NC(=O)[C@@H](NC(=O)N2CC(=O)Nc3ccccc32)C(C)C)cc1`: 8.3%; for `O=C(Nc1ccc(C(=O)O)c(O)c1)c1ccccc1`: 43.3% (active); for `COC(=O)CCCC1=CC2=C(c3ccccc3)C(=O)C(C)(OC(=O)C3CCCC3)C(=O)C2=CN1c1ccc(OC)cc1` (stereo not given): -154%. `CCCCOc1ccc(C(=O)NCC(=O)OCC(=O)N2CCN(S(=O)(=O)c3ccc(C)cc3C)CC2)cc1`: the inhibition is 7.7%. The same measure for `COc1cc(C(=S)N2CCOCC2)cc(OC)c1OC(=O)c1cc([N+](=O)[O-])c(C)c([N+](=O)[O-])c1`: 27.5%.

In general, inhibition refers to the relative decrease from the control value, in per cent.
